# Rv3671c inh: inhibits the M. tuberculosis serine protease Rv3671c; P9WHR9; inhibition, % at 5.96 µM; 0.048% of 320,000 active; in the data active = inhibition above about 38%;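 also: extracellular domain of Rv3671c used as enzyme; 0% = enzyme with DMSO and 100% = no enzyme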
# FBA Mtb inh: Mtb fructose-bisphosphate aldolase inhibition; P9WQA3; purified M. tuberculosis FBA, fluorescence read-out; inhibition, % at 1 µM; 2.3% of 360,000 active;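 also: 0% = vehicle and 100% = reference inhibitor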
# Target sequence (P9WQA3 whole entry, looked up): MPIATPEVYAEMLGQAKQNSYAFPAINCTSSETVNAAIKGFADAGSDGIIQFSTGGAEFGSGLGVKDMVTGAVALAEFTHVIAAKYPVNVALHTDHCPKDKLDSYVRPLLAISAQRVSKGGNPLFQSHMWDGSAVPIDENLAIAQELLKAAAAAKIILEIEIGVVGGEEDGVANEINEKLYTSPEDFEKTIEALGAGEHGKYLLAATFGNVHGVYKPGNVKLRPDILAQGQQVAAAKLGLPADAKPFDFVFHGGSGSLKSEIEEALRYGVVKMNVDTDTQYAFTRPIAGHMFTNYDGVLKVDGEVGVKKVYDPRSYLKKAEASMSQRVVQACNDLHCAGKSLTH
# FadD28 binding: blocks FadD28 binding to the bisubstrate probe; fluorescence polarization; 0.22% of 360,000 active; inhibition, % at 12.5 µM; AID 588549; in the data active = inhibition above about 8.5%, passing the limit was not always enough; inconclusive = no clear call, values can overlap the other calls
# GDH-TPI counter-1: counter-screen for M. tuberculosis FBA inhibitors: GDH-TPI coupled enzymes; GDH-TPI coupled enzyme counterscreen, NADH absorbance; inhibition, % at 4.8 µM; 1.2% of 360,000 active; AID 588335; in the data active = inhibition above about 30%;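 also: 0% = DMSO wells and 100% = wells lacking the enzyme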
# BioA inh: inhibitors of Mycobacterium tuberculosis BioA enzyme | purified M. tuberculosis BioA enzyme, plate reader | inhibition, % at 9.99 µM | 0.096% of 360,000 active | AID 602481; in the data active = inhibition above about 40%; inconclusive = no clear call, values can overlap the other calls
# Mtb FBA confirm: Mtb FBA inhibition, confirmed. shares compounds with FBA Mtb inh. purified M. tuberculosis FBA, fluorescence read-out. inhibition, % at 1 µM. 78% of 5,600 active. AID 651616;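 also: 0% = vehicle wells and 100% = reference inhibitor wells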
# GDH-TPI counter-2: inhibits GDH-TPI coupling enzymes, flagging Mtb FBA hits | GDH-TPI coupled enzyme counterscreen, fluorescence | shares compounds with FBA Mtb inh | inhibition, % at 1 µM | 81% of 5,600 active; in the data active = inhibition above about 10%
# GDH-TPI dose: counter-screen for M. tuberculosis FBA inhibitors: GDH-TPI dose response. shares compounds with FBA Mtb inh. GDH-TPI coupled enzyme assay, fluorescence, artifact counterscreen. IC50, µM. 79% of 170 active; call rule not given here
# Starred values were filed as active, the others as inactive; ? = inconclusive; / = not tested or not shown; + = active, no number. The list is not random: actives were taken first. Their share in the collection is about 3%. Rule as the data show it, unless noted: active = inhibition above about 27%; inactive = the rest.
SMILES,Rv3671c inh,FBA Mtb inh,FadD28 binding,GDH-TPI counter-1,BioA inh,Mtb FBA confirm,GDH-TPI counter-2,others
C=CCn1cc(-c2cccc(Cl)c2)cc(C#N)c1=O,3,28*,0,2,0,69*,48*,
O=C(NC1CCCCC1)N(CCN1CCOCC1)Cc1cc2cc3c(cc2[nH]c1=O)OCCO3,5,31*,-4,18,0,98*,79*,
Cc1cccc2c(N)c3c(nc12)N(C)CC3,-4,31*,-2,-4,1,77*,45*,
COc1cc2c(cc1O)CC1c3c(cc(O)c(OC)c3-2)CCN1C (stereo unspecified),0,27*,0,-11,0,101*,95*,
CNc1nc(-c2ccccc2)c2sccc2n1,/,78*,-2,17,-4,8,-4,
O=c1oc2cc(OCCO)ccc2c2c1CCCC2,6,60*,-3,5,2,74*,57*,
CCC(CO)Nc1ccn2nc(-c3cc(OC)c(OC)c(OC)c3)cc2n1 (stereo unspecified),/,32*,0,14,0,-9,-7,
O=[N+]([O-])c1ccc(NN=Cc2ccc(O)cc2O)nc1,/,-6,/,29,0,/,/,
C[C@@H]1CCCCO[C@@H](CN(C)Cc2ccccc2)[C@@H](C)CN([C@@H](C)CO)C(=O)c2cc(NS(=O)(=O)c3cn(C)cn3)ccc2O1,/,/,/,/,1,/,/,
CCNc1nc(Oc2ccc(C#N)cc2)cc(C(F)(F)F)n1,-2,56*,-1,7,/,131*,88*,
C[C@@H]1CN([C@H](C)CO)C(=O)c2cc(-c3ccncc3)cnc2O[C@H]1CN(C)C(=O)NC1CCCC1,/,/,/,/,-5,/,/,
CCC(=O)Nn1cnc2c(c1=O)C1(CCCCC1)Cc1ccccc1-2,-5,2,-2,-2,2,/,/,
C/C(=N/O)c1ccc(Oc2cnccn2)cc1,-6,1,-3,-2,/,/,/,
Cc1cc(C)c2nc3nc(C)c(C)cc3c(N)c2c1,/,29*,-4,-5,/,76*,48*,
CCS(=O)(=O)c1ccc2c(c1)NC(=O)C(CCCl)O2 (stereo unspecified),-4,78*,0,-3,-2,140*,112*,
CCCn1c(/C=C/c2cc[n+](C)cc2)nc2ccccc21,-1,4,-1,7,1,/,/,
Cn1c(=O)c2cc(NC(=O)CCc3cccc(Cl)c3)ccc2n1Cc1cccc(C(F)(F)F)c1,/,37*,-4,-4,-2,96*,84*,
CC1(C)CC(=O)c2cc(OCC(=O)O)ccc2O1,-3,64*,0,15,-1,101*,75*,
CCOC(=O)Cc1c(C)nc2c(-c3ccccc3)c[nH]n2c1=O,2,85*,-1,19,5,176*,172*,
CCN(CC)C(=O)c1sc2nc(-c3ccccn3)[nH]c(=O)c2c1C,2,9,-1,30,-1,/,/,
Cc1cc(C)c2nc(-c3ccccn3)cc(C(=O)NCc3cc(C)n(C)n3)c2c1,3,76*,-3,4,2,68*,53*,
O=c1cc[nH]c2ccc([N+](=O)[O-])cc12,4,-1,-2,10,/,/,/,
O=C(NCC[C@H]1CC[C@H](NC(=O)C2CCCC2)[C@@H](CO)O1)c1cc(Cl)cc(Cl)c1,/,/,/,/,-1,/,/,
C[C@@H]1CN([C@@H](C)CO)C(=O)c2cc(NS(=O)(=O)c3ccccc3)ccc2O[C@@H]1CN(C)S(=O)(=O)c1cccs1,/,/,/,/,-1,/,/,
Cc1ccc(S(=O)(=O)N2C[C@@H](O)COC[C@H]3O[C@@H](CC(=O)NCC4CCCCC4)CC[C@@H]32)cc1,/,/,/,/,1,/,/,
SMILES,Rv3671c inh,FBA Mtb inh,FadD28 binding,GDH-TPI counter-1,BioA inh,Mtb FBA confirm,GDH-TPI counter-2,others
O=c1cc(-c2ccccc2)oc2cc(O)c(O)c(O)c12,-3,-1,6,16,0,/,/,
CCN(CC)CCCNC(=O)c1cn(C)c(=O)c2c1c1ccccc1n2C,-4,30*,-1,5,/,83*,71*,
C[C@@H](NC(=O)C[C@@H]1CC[C@H]2[C@@H](COC[C@@H](O)CN2C(=O)Nc2ccccc2)O1)c1ccccc1,/,/,/,/,0,/,/,
CN(C)CC(=O)Nc1ccc2c(c1)[C@H]1C[C@H](CC(=O)NCc3ccc(Cl)cc3)O[C@@H](CO)[C@H]1O2,/,/,/,/,0,/,/,
O=C(NCC[C@@H]1CC[C@H](NC(=O)c2cccnc2)[C@@H](CO)O1)Nc1ccc(F)cc1,/,/,/,/,4,/,/,
CC1(C)Cc2c(cnn2-c2ccccc2)-c2c1c1ccccc1n2CC(O)CBr (stereo unspecified),6,31*,-3,0,/,163*,107*,
COc1cccc2sc(Nc3nnc(-c4ccccc4Cl)o3)nc12,-1,18,0,28,0,/,/,
CC(C)NC(=O)N(C)C[C@@H]1Oc2ncc(C#Cc3ccc(F)cc3)cc2C(=O)N([C@H](C)CO)C[C@@H]1C,/,/,/,/,-1,/,/,
COc1cc(/C=C2\COC/C(=C\c3ccc(O)c(OC)c3)C2=O)ccc1O,2,-11,1,30,2,/,/,
CNS(=O)(=O)c1cc(S(=O)(=O)NC)c2cccc3c2c1NC3=O,2,31*,-1,23,2,92*,77*,
CCCC(=O)Nc1nnc(-c2ccc3c(c2)OCO3)s1,1,38*,-3,6,0,115*,103*,
CCN(CC)CCOc1ccc(-c2c(C)c3c(ccc4ccccc43)oc2=O)cc1,/,4,0,9,-5,/,/,
CCN1CCN(S(=O)(=O)c2ccc(Cl)c(C(=O)NC3CCCC3)c2)CC1,2,47*,2,7,0,+,+,
Cc1cccc(S(=O)(=O)N2CC[C@@H]3[C@H](CO)Nc4ccc(C#Cc5ccc(F)cc5)cc4[C@@H]32)c1,/,/,/,/,-2,/,/,
COC(=O)C[C@@H]1C[C@H]2c3cc(NS(=O)(=O)c4ccccc4)ccc3O[C@H]2[C@H](CO)O1,/,/,/,/,0,/,/,
C[C@H](CO)N1C[C@H](C)[C@H](CN(C)S(=O)(=O)c2cn(C)cn2)Oc2c(NC(=O)c3cnccn3)cccc2C1=O,/,/,/,/,-3,/,/,
Cc1cccc2nc(=S)n(C(=O)c3ccco3)n12,-5,0,-3,27,-1,/,/,
